Eight molecules from PubChem BioAssay (Tox21) can be followed below.

Values joined by “and” are separate entries in the source; they are usually repeats but may differ in a detail not shown here. Equal values may be shown once. Results filed as inconclusive are left out. A structure can be active in one record and inactive in another. Active and inactive are the calls of the source. Unless noted, calls follow the shape of the full dose curve.

The nature of test [1]: Nuclear factor erythroid 2-related factor 2/antioxidant responsive element (Nrf2/ARE) small molecule agonists: qHTS cell viability counter screen in human keratinocytes (AID 1919968; active = well fitted curve in the direction sought with a large enough effect in the repeat runs; an effect the other way counts as inactive or inconclusive; also: nearly all actives have a fitted effect of over 55% in size; also: potency is read from the fitted curve at half-maximal effect). The gist of the method: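 Fluorescence read-out from CellTiter-Fluor after 1 h at 37 C. Wells held HaCaT-derived ARE-luciferase reporter cells (1,500/well) treated 23 h with DMSO-dissolved compounds. Run in the same wells as the luciferase agonist read.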
For orientation: In qHTS, concentration-response curves come from the screen itself.

The nature of test [2]: Nuclear factor erythroid 2-related factor 2/antioxidant responsive element (Nrf2/ARE) small molecule agonists: luciferase reporter gene qHTS assay in human keratinocytes (AID 1919969). Also: nearly all actives have a fitted effect of over 35% in size. Also: potency is read from the fitted curve at half-maximal effect.
The target of test [3] is Gonadotropin-releasing hormone receptor (Homo sapiens) (UniProt P30968). Put plainly: Human gonadotropin-releasing hormone receptor (GnRHR) small molecule agonists, calcium flux assay in GnRHR-HEK293 cells (AID 1920063). Also: nearly all actives have a fitted effect of over 35% in size. The gist of the method: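 Calcium-dye fluorescence, Ex/Em=480/540, recorded every 1 sec over 3 min after compound addition to GnRHR-HEK293 cells. Cells had been seeded 18 hours earlier and dye-loaded for 1 hour at 37 C. Fifteen concentrations, triplicates.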
Sequence of Gonadotropin-releasing hormone receptor (Homo sapiens) (P30968 whole entry, looked up): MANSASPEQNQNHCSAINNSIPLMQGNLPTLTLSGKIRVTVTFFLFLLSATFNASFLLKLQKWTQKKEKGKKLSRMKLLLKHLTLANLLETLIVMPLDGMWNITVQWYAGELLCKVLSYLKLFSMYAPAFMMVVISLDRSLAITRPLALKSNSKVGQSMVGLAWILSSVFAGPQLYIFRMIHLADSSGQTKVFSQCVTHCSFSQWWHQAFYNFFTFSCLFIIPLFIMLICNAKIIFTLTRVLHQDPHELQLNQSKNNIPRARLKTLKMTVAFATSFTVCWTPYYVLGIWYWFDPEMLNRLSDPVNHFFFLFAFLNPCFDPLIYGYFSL
(In general: Calcium assays in cells follow changes in intracellular calcium, usually with a dye or a luminescent sensor.)

In test [4] the target is KiSS-1 receptor (Homo sapiens) (UniProt Q969F8). The test can be described thus: Human kisspeptin (KISS1R) small molecule agonists, calcium flux assay in KISS1R-HEK293 cells (AID 1920064; active = well fitted curve in the direction sought with a large enough effect in the repeat runs; an effect the other way counts as inactive or inconclusive). The gist of the method: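 Calcium flux read-out: kinetic fluorescence at Ex/Em=480/540, 1 s intervals over 3 min, after pin-tool compound addition to dye-loaded KISS1R-HEK293 cells. Fifteen concentrations, triplicates.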
Sequence of KiSS-1 receptor (Homo sapiens) (Q969F8 whole entry, looked up): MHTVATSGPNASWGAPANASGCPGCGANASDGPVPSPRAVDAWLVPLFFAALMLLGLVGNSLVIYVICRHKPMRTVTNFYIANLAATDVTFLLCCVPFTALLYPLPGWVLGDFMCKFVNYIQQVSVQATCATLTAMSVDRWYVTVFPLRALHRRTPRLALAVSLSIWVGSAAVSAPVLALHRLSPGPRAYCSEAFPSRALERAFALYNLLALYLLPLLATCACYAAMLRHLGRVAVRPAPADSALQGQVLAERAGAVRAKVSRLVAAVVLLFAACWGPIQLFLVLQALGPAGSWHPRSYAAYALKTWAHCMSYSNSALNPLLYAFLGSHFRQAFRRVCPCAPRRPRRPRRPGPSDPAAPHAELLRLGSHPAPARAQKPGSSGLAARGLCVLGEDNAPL

A short description of test [5]: G protein-coupled receptor (GPCR) small molecule agonists, calcium flux assay: HEK293 wild type cell line counter screen (AID 1920065). A digest of the protocol:
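Agonist mode; 18 h seeding at 37 C, 1 h dye load at 37 C; compounds pinned from DMSO, ATP as positive control; kinetic fluorescence 480/540 nm, 3 min, 1 s reads; 15 concentrations, triplicate.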

Test [6] is described as follows: p53 small molecule agonists, cell-based qHTS assay with human liver microsomes: qHTS cell viability counter screen (AID 1963579). Also: nearly all actives have a fitted effect of over 45% in size. Also: potency is read from the fitted curve at half-maximal effect. A digest of the protocol:
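Tox21 library compounds, delivered from DMSO stocks, were tested on p53RE-bla cells together with 0.5 mg/mL human liver microsomes and 0.5 mg/mL NADPH (final) over 16 h at 37 C; CellTiter-Glo luminescence served as the cytotoxicity measure.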

A short description of test [7]: p53 small molecule agonists, cell-based qHTS assay with rat liver microsomes: qHTS cell viability counter screen (AID 1963580). Also: nearly all actives have a fitted effect of over 45% in size. A digest of the protocol:
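Rat liver microsome (0.5 mg/mL final) and NADPH (0.5 mg/mL final) co-incubation with compounds for 16 h at 37 C on HCT-116 p53RE-bla cells; cytotoxicity taken from intracellular ATP luminescence.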

The nature of test [8]: p53 small molecule agonists, cell-based qHTS assay: qHTS cell viability counter screen (AID 1963581). Also: nearly all actives have a fitted effect of over 45% in size. The gist of the method:
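Cytotoxicity read-out: ATP-based luminescence (CellTiter-Glo, 30 min RT) measured in the same wells as the p53 reporter assay, HCT-116 p53RE-bla cells, 16 h compound exposure at 37 C.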

Test [9] addresses 5-hydroxytryptamine receptor 2A (Homo sapiens) (UniProt P28223). Put plainly: 5-hydroxytryptamine receptor 2A (HTR2A) small molecule antagonists, cell-based qHTS assay (AID 1963586). Also: nearly all actives have a fitted effect of over 45% in size. A digest of the protocol: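 CHO cells stably expressing human HTR2A were plated for 18 h at 37 C, then loaded with calcium dye for 1 h. Compounds were preincubated 5 min at room temperature before DOI (4 nM solution) was added. Kinetic fluorescence was read for 3 min.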

The target is the same in test [10]. The test can be described thus: 5-hydroxytryptamine receptor 2A (HTR2A) small molecule agonists, cell-based qHTS assay (AID 1963587). Also: nearly all actives have a fitted effect of over 30% in size. A digest of the protocol:
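Kinetic calcium-flux fluorescence (2 min, 1 sec intervals) after compound addition in agonist mode. HTR2A-CHO cells were cultured 18 h, then dye-loaded 1 h at 37 C.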

In test [11] the target is Muscarinic acetylcholine receptor M1 (Homo sapiens) (UniProt P11229). The test can be described thus: Cholinergic receptor muscarinic 1 (CHRM1) small molecule antagonists, cell-based qHTS assay (AID 1963588). Also: nearly all actives have a fitted effect of over 40% in size. Also: potency is read from the fitted curve at half-maximal effect. A digest of the protocol:
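Compounds were tested at 15 concentrations in three independent runs. Dye-loaded CHRM1-CHO cells were exposed 5 min at room temperature before stimulation by acetylcholine added at 50nM. Intracellular calcium was read kinetically on FDSS for 3 min.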

Test [12] shares this target. Put plainly: Cholinergic receptor muscarinic 1 (CHRM1) small molecule agonists, cell-based qHTS assay (AID 1963589). Also: nearly all actives have a fitted effect of over 35% in size. The gist of the method: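 Calcium flux read-out: kinetic fluorescence at 1 sec intervals after pin-tool compound addition to dye-loaded CHRM1-CHO cells (human M1). Agonist mode; 15 concentrations tested in triplicate independent runs.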
The nature of test [13]: cAMP Responsive Elements (CRE) small molecule agonists, cell-based qHTS assay (AID 1963590). The gist of the method:
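Beta-lactamase reporter readout: LiveBLAzer B/G FRET substrate, 2 h at room temperature, added after 3 h compound treatment of CRE-bla HEK 293T cells at 37 C/5% CO2.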

Test [14] in a line: cAMP Responsive Elements (CRE) small molecule antagonists, cell-based qHTS assay (AID 1963591; active = well fitted inhibition curve with a large enough effect in the signal ratio in the repeat runs, not every such curve was filed as active; the % refers to the signal ratio). A digest of the protocol: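 HEK293T CRE-bla; 18 h preincubation; compound pin-transfer; NKH477 0.25 uM final, 3 h, 37 C; LiveBLAzer FRET substrate 2 h RT.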
The target in test [15] is Beta-2 adrenergic receptor (Homo sapiens) (UniProt P07550). Put plainly: Adrenergic beta2 receptor (ADRB2) small molecule antagonists, cell-based qHTS assay (AID 1963592). Also: series mostly up to about 92 µM; nearly all actives have a fitted effect of over 50% in size. The gist of the method:
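Assay format: CHO-ADRB2 cells, 18-20hr seeding at 37C/5% CO2, then compound plus 1nM isoproterenol agonist mix for 0.5hr RT. Homogeneous time-resolved fluorescence cAMP detection after 1hr, expressed as 665/615 nm ratio.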

Test [16] has as its target D(2) dopamine receptor (Homo sapiens) (UniProt P14416). The test can be described thus: Dopamine D2 receptor (DRD2) small molecule agonists, cell-based qHTS assay (AID 1963594). Also: nearly all actives have a fitted effect of over 35% in size. The gist of the method:
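cAMP accumulation in DRD2-HEK293 cells measured by HTRF after 1 h detection; compounds added 10 min before NKH477 (200nM […]) forskolin-analogue stimulation, 30 min at room temperature, with Ro20-1724 present at 0.1 mM final.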

For test [17] the target is unchanged. Put plainly: Dopamine D2 receptor (DRD2) small molecule antagonists, cell-based qHTS assay (AID 1963595; active = well fitted inhibition curve with a large enough effect in the signal ratio in the repeat runs, with a control signal flat; the % refers to the signal ratio). A digest of the protocol:
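HEK293 cells stably expressing DRD2 were preincubated with 0.1 mM Ro20-1724, then with compound for 10 min at room temperature. Cells were stimulated with 200 nM NKH477 plus 12 nM quinpirole for 30 min, and cAMP was read by HTRF.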

Test [18] deals with Beta-2 adrenergic receptor (Homo sapiens) (UniProt P07550). The test can be described thus: Adrenergic beta2 receptor (ADRB2) small molecule agonists, cell-based qHTS assay (AID 1963593).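 Also: CHO cells stably overexpressing human ADRB2.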 A digest of the protocol: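 CHO cells stably over-expressing ADRB2 were plated overnight at 37C, then dosed with compounds plus a stimulation mix containing 100uM IBMX and 25uM Ro-20-1724 for 0.5hr at room temperature. cAMP was measured by HTRF competition, 1hr.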
Sequence of Beta-2 adrenergic receptor (Homo sapiens) (P07550 whole entry, looked up): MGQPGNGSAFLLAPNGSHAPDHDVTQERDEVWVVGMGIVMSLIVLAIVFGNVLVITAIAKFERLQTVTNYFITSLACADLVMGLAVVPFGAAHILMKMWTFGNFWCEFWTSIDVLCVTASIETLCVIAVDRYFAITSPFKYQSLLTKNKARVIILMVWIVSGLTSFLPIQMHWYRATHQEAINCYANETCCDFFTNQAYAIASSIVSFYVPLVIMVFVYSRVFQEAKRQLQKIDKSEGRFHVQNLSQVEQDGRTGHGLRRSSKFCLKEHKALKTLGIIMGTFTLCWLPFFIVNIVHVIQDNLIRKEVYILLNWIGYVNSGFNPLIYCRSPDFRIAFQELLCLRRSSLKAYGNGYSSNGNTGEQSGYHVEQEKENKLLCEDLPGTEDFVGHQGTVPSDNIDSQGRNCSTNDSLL

Test [19] in a line: p53 small molecule agonists, cell-based qHTS assay with rat liver microsomes (AID 1963578). A digest of the protocol:
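Each plate received p53RE-bla cells, then compound, then rat liver microsomes and NADPH (both 0.5 mg/mL final). Plates were held 16 h at 37 C, and beta-lactamase activity was detected with LiveBLAzer over 2 h.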

Sequence of Muscarinic acetylcholine receptor M1 (Homo sapiens) (P11229 whole entry, looked up): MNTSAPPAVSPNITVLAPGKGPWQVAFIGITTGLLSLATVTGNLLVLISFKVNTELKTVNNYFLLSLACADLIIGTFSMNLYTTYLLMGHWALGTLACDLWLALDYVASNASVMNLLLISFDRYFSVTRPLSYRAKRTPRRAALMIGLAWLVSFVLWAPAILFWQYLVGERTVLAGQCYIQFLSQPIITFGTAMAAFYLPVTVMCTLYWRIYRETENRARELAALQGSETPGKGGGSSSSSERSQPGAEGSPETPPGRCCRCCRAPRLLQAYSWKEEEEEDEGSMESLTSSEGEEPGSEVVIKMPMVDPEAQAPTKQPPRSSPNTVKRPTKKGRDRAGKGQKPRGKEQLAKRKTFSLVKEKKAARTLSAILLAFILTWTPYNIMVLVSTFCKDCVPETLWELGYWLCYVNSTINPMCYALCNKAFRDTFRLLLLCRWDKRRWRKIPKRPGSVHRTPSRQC
Sequence of D(2) dopamine receptor (Homo sapiens) (P14416 whole entry, looked up): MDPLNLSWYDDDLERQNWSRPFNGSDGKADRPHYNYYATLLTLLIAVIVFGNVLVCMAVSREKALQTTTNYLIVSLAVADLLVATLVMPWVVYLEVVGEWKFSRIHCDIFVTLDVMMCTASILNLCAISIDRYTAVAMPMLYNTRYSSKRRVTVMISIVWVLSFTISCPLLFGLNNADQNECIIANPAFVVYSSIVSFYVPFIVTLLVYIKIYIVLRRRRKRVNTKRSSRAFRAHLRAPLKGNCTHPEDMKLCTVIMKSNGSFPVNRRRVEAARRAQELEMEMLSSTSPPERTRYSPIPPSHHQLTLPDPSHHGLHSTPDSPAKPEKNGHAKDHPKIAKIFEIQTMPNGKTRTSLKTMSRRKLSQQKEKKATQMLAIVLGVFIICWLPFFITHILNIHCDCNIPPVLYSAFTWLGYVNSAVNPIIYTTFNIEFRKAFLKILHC
Sequence of 5-hydroxytryptamine receptor 2A (Homo sapiens) (P28223 whole entry, looked up): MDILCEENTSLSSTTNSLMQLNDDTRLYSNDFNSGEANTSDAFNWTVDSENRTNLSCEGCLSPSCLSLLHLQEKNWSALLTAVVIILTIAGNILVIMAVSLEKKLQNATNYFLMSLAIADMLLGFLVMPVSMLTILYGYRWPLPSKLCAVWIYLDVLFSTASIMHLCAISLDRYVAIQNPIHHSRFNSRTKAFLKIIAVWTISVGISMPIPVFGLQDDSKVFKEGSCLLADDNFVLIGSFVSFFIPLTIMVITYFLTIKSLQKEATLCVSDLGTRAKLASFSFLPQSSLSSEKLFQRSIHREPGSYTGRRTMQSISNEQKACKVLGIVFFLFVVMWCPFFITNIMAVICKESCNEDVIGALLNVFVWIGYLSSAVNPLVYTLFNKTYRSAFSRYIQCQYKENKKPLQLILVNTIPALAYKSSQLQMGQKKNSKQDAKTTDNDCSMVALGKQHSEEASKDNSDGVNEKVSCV

Turning to `Clc1cccc(Cl)c1Cl`, the Potency result in [1], in test [2], in test [3], in [4], in [5] and in [6] was “inactive” throughout. Moreover, the Potency entry in test [7], in test [8], in test [9], in [10], in test [11] and in test [12] was “inactive” in each case. For the same molecule, the Potency result in test [13], in [14], in test [15], in [16] and in [17] was “inactive” each time.
As to `CCCCCC[n+]1ccccc1`, the Potency entry in [1], in [3], in [4], in test [5], in test [7] and in test [8] was “inactive” each time. The Potency entry in [12], in test [13], in [14], in test [15], in [18] and in test [16] was “inactive” each time. Also, the Potency entry in test [17] was “inactive”. Besides, the Potency was 69.2 µM (active) and 69 µM (active) and inactive in [2]; 11.6 µM (active) and 9.19 µM (active) and inactive in [6].
As to `CCCn1cc[n+](C)c1`, the Potency result in test [1], in test [2], in [3], in test [4], in test [5] and in test [6] was “inactive” throughout. For the same molecule, the Potency result in [8], in [9], in test [10], in test [11], in test [12] and in test [13] was “inactive” each time. For the same molecule, the Potency entry in test [14], in [15], in test [18], in [16] and in [17] was “inactive” in each case.
As for `O=C(CCl)c1ccc(Cl)cc1Cl`, the Potency entry is “inactive and 11.9 µM (active)” in test [1]; 60.8 µM (active) and 11.9 µM (active) in test [2]. In addition, the Potency result in [3], in test [4], in [5], in [6], in test [7] and in test [8] was “inactive” in each case. Further, the Potency entry in test [9], in test [10], in test [11], in [12], in [13] and in [14] was “inactive” throughout. Moreover, the Potency result in test [15], in test [16] and in [17] was “inactive” throughout.
In the case of `Cc1ccc(N)cc1Cl`, the Potency result in [1], in test [2], in [3], in test [4], in [5] and in [6] was “inactive” throughout. The Potency result in test [7], in test [10], in test [11], in [12], in test [13] and in [14] was “inactive” in each case. The Potency entry in test [15], in test [18], in [16] and in [17] was “inactive” in each case.
Consider `C=CC(Cl)CCl` (configuration not stated), for which the Potency entry in test [1], in test [2], in test [3], in [4], in test [5] and in [6] was “inactive” each time. The Potency entry in test [8], in test [9], in [10], in [11], in test [12] and in [13] was “inactive” throughout. Also, the Potency entry in [14], in test [15], in test [16] and in test [17] was “inactive” in each case.
As for `CCc1cccc(CC)c1N(COC)C(=O)CCl`, the Potency result in test [1], in test [3], in test [4], in [5], in [6] and in test [8] was “inactive” throughout. Further, the Potency entry in [9], in test [10], in [11], in [12], in test [15] and in test [16] was “inactive” each time. Besides, the Potency result in [17] was “inactive”. Besides, in test [2], the Potency is 47 µM (active) and 54.5 µM (active).
Regarding `CC(C)(C)OOC(=O)c1ccccc1`, the Potency entry in test [1], in [2], in [3], in test [4], in [19] and in [6] was “inactive” throughout. Besides, the Potency result in test [7], in [8], in [10], in test [12], in test [13] and in test [15] was “inactive” throughout. In addition, the Potency result in test [18] and in [16] was “inactive” throughout. Moreover, the Potency in test [11] is 13.3 µM (active) and inactive.
